Compounds with a hit are over-represented: about 6.7% of the library has one in this group of screens.
Tcruzi prolif = inhibitors of T. cruzi proliferation; T. cruzi beta-gal in NIH3T3, GalScreen luminescence, 90 h; inhibition, % at 8.34 µM; 77,000 compounds, 5.9% hits; AID 624255;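 active = mean inhibition above about 93%, with at least 55% of replicates each passing it, limit read from the data, passing the limit was not always enough; inconclusive = only one of those two conditions holds; inactive = neither condition holds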
Pf Dd2 inh = blocks growth of Plasmodium falciparum Dd2 parasites; P. falciparum Dd2 growth, SYBR Green, 72 h; hits give low values; AID 1159554; activity change, % at 10 µM; 94,000 compounds, 2.3% hits; in the data active = activity change below about -80%; inconclusive = no clear call, values can overlap the other calls
C diff growth = C. difficile growth inhibition; Clostridium difficile clinical isolate growth, OD600, 24 h; hits give low values; growth activity, negative = inhibition, % at 16 µg/mL (by protocol); 86,000 compounds, 0.25% hits; AID 1259249;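 active = mean growth activity at or below -80% and every replicate also at or below -80%; inconclusive = mean at or below -80% but some replicate above -80%; inactive = mean growth activity above -80%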
Each line names hits and unclear results; the compound was inactive in the other large screens.

Cc1ccccc1S(=O)(=O)N1CC[C@H]2[C@@H](CO)N(C)c3ccc(Br)cc3[C@H]21	none
O=C(Cc1ccccc1)N1CC[C@@H]2[C@@H](CO)Nc3ccc(-c4ccccc4F)cc3[C@@H]21	none
CCCN(C)C[C@H]1Oc2cc(C#Cc3ccccc3OC)ccc2S(=O)(=O)N([C@H](C)CO)C[C@H]1C	Pf Dd2 inh -81
O=C(c1cccc(F)c1)N1CCCCN2[C@H](C1)[C@@H](c1ccc(-c3ccccc3)cc1)[C@@H]2CO	none
COc1ccc(NC(=O)Nc2ccc3c(c2)[C@@H]2C[C@@H](CC(=O)NC4CCCCC4)O[C@H](CO)[C@@H]2O3)cc1	none
C[C@H]1CN([C@@H](C)CO)C(=O)c2cc(NC(=O)c3ccncc3)ccc2O[C@@H]1CN(C)Cc1ccc(C(=O)Nc2ccccc2N)cc1	Pf Dd2 inh -86 (no result: Tcruzi prolif)
COc1ccc(S(=O)(=O)Nc2ccc3c(c2)C(=O)N([C@H](C)CO)C[C@@H](C)[C@H](CN(C)S(=O)(=O)c2ccc(F)cc2)OCCCC[C@H](C)O3)cc1	none
C/C=C/c1ccc([C@H]2[C@@H](C#N)N(C(=O)NC3CCCC3)[C@@H]2CO)cc1	Pf Dd2 inh -84
C[C@H](CO)N1C[C@H](C)[C@@H](CN(C)C(=O)CN(C)C)Oc2cc(C3=CCCC3)ccc2S1(=O)=O	none
C[C@@H]1CN([C@@H](C)CO)C(=O)c2cccc(NC(=O)c3ccc(-c4nccs4)cc3)c2O[C@@H]1CN(C)C(=O)Nc1cccc2ccccc12	Pf Dd2 inh -86
CN1c2ccc(-c3ccccc3)cc2[C@H]2[C@H](CCN2S(=O)(=O)c2ccccc2F)[C@H]1CO	none
CCCNC(=O)Nc1ccc2c(c1)OC[C@@H](C)N(Cc1ccccc1)C[C@@H](C)[C@H](OC)CN(C)C2=O	Pf Dd2 inh -87
Cc1ccc(S(=O)(=O)Nc2cccc3c2O[C@@H](CN(C)C)[C@H](C)CN([C@H](C)CO)C3=O)cc1	none
COc1ccc(NC(=O)Nc2ccc3c(c2)C(=O)N([C@@H](C)CO)C[C@@H](C)[C@@H](CN(C)Cc2ccncc2)OCCCC[C@H](C)O3)cc1	none
C[C@H]1CN([C@@H](C)CO)C(=O)c2cc(C#CC3CC3)cnc2O[C@H]1CN(C)C(=O)CC1CC1	none
Cc1noc(C)c1S(=O)(=O)Nc1ccc2c(c1)C(=O)N([C@@H](C)CO)C[C@@H](C)[C@@H](CN(C)C(=O)Nc1ccc(C(F)(F)F)cc1)OCCCC[C@H](C)O2	Pf Dd2 inh -82
COc1ccc(CN2C[C@H](C)[C@H](OC)CN(C)C(=O)c3cc(NC(=O)c4nc5ccccc5s4)ccc3OC[C@@H]2C)cc1	Pf Dd2 inh -83 (no result: Tcruzi prolif, C diff growth)
CC(C)NC(=O)N1[C@H](C#N)[C@H](c2ccccc2-c2ccc(F)cc2)[C@@H]1CO	Pf Dd2 inh -90 (no result: Tcruzi prolif)
CN(C)c1ccc2c(c1)[C@H]1C[C@H](CC(=O)NCc3ccc4c(c3)OCO4)O[C@H](CO)[C@H]1O2	none (no result: C diff growth)
O=C(Nc1ccc(Cl)cc1)N1C[C@H]2[C@@H](c3ccccc31)[C@@H](CO)N2C(=O)c1ccccn1	none
COc1cccc(C#Cc2cnc3c(c2)C(=O)N([C@H](C)CO)C[C@H](C)[C@@H](CN(C)C(=O)C2CCOCC2)O3)c1	Pf Dd2 inh -81 (no result: Tcruzi prolif)
CCCC#Cc1ccc([C@@H]2[C@@H](CO)N3CCCCN(S(C)(=O)=O)C[C@H]23)cc1	none
CN1C(=O)c2cc(NC(=O)c3ccc(F)c(F)c3)ccc2OC[C@H]2O[C@H](CC(=O)N[C@@H]3CCN(Cc4ccccc4)C3)CC[C@H]21	none (no result: Pf Dd2 inh)
COc1ccc(NC(=O)N(C)C[C@@H]2OCCCC[C@H](C)Oc3ccc(NC(=O)C4CCCCC4)cc3C(=O)N([C@@H](C)CO)C[C@@H]2C)cc1	none
N#C[C@H]1[C@H](c2ccc(C#Cc3ccccc3F)cc2)[C@@H](CO)N1C(=O)C1CCCC1	Pf Dd2 inh -87 (no result: Tcruzi prolif)
COCC(=O)N1CCC2(CC1)CN(Cc1ccccc1Cl)[C@H](CO)c1[nH]c3cc(OC)ccc3c12	Pf Dd2 inh -83 (no result: Tcruzi prolif)
Cc1noc(C)c1S(=O)(=O)N(C)C[C@@H]1OCCCC[C@@H](C)Oc2ccc(NC(=O)Cc3ccccc3)cc2C(=O)N([C@H](C)CO)C[C@@H]1C	none
CC(C)NC(=O)N(C)C[C@H]1OCCCC[C@@H](C)Oc2ccc(NS(=O)(=O)c3cn(C)cn3)cc2C(=O)N([C@@H](C)CO)C[C@@H]1C	none
C[C@H](CO)N1C[C@H](C)[C@@H](CN(C)Cc2ccccn2)Oc2cc(-c3ccccc3)ccc2S1(=O)=O	none
C[C@H](CO)N1C[C@H](C)[C@H](CN(C)S(=O)(=O)c2ccc(F)cc2)Oc2c(NC(=O)Nc3ccc4c(c3)OCO4)cccc2C1=O	none
CCNC(=O)Nc1ccc2c(c1)C(=O)N(C)[C@H]1CC[C@H](CC(=O)NCc3ccccc3F)O[C@H]1CO2	none

Screening results deposited in PubChem BioAssay by Broad Institute.
